One test deals with SgK110. Particulars: concentration: 1 μM, replicates: in singlicate; n = 1.
The next test deals with T1, TAK1.
T1 construct: gene MAP3K7
Particulars: concentration: 1 μM, replicates: in singlicate; n = 1.

The next test relates to TAOK1. Particulars: concentration: 1 μM, replicates: in singlicate; n = 1.
The test system of another test is TAOK2. Particulars: concentration: 1 μM, replicates: in singlicate; n = 1.
The subject of a further test is TAOK3. Particulars: concentration: 1 μM, replicates: in singlicate; n = 1.
The test system of the next test is TBK1. Particulars: concentration: 1 μM, replicates: in singlicate; n = 1.
The subject of the next test is TEC. Particulars: concentration: 1 μM, replicates: in singlicate; n = 1.
The subject of another test is TESK1. Particulars: concentration: 1 μM, replicates: in singlicate; n = 1.
The subject of a further test is TGFBR1. Particulars: n = 1.
In the next test the test system is TGFBR2. Particulars: concentration: 1 μM, replicates: in singlicate; n = 1.
Setting [1] is: concentration: 1 μM, replicates: in singlicate.

Like-named read-outs stand apart in the source and are kept apart here.
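Also: KINOMEscan kinase panel screen.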

Turning to `Clc1cc(Nc2ncnc3cc[nH]c23)ccc1OCc1ccccn1`, the “%Inh” value came out at 0% with SgK110; 9% in the test with TAK1; 0% with TAOK1; 0% with TAOK2; 0% in the test with TAOK3; 4% in the test with TBK1. Further, the “%Inh” value is recorded as 0% with TEC, 7% in the test on TESK1, 15% in the test with TGFBR1 (setting [1]) and 0% with TGFBR2.
In the case of `Nc1nccc2scc(-c3ccc4c(c3)CCN4C(=O)Cc3cc(F)ccc3F)c12` [GSK2587663], the “%Inh” value in the test with SgK110 was 0%; in the test on TAK1, 0%; with TAOK1, 0%; in the test on TAOK2, 0%; in the test on TAOK3, 0%; in the test on TBK1, 6%. Further, the “%Inh” value in the test with TEC worked out at 0%; with TESK1 it was 18%; in the test on TGFBR1 (setting [1]) it was 19%; with TGFBR2 it was 0%.
Turning to `Nc1nc(-c2cccnc2)c(-c2ccnc3ccccc23)s1` [GW684083], the “%Inh” value with SgK110 worked out at 48%; in the test on TAK1 it was 1%; with TAOK1 it was 0%; in the test on TAOK2 it was 0%; with TAOK3, 0%; in the test with TBK1 it was 2%. Besides, the “%Inh” value in the test with TEC is on record as 0%; with TESK1, 0%; with TGFBR1 (setting [1]) it was 5%; in the test with TGFBR2 it was 14%.
As to `Cn1cc(-c2ccc3c(c2)CCN3C(=O)Cc2cccc(C(F)(F)F)c2)c2c(N)ncnc21` [GSK2606414], the “%Inh” value worked out at 0% with SgK110; 0% in the test with TAK1; 4% in the test with TAOK1; 0% in the test on TAOK2; 3% in the test with TAOK3; 9% in the test with TBK1. Besides, the “%Inh” value is listed as 1% in the test with TEC, 5% with TESK1, 0% in the test with TGFBR1 (setting [1]) and 9% in the test with TGFBR2.
For the compound `OCCOCCn1ccc2ncnc(Nc3ccc(Oc4cccc(Cl)c4)c(Cl)c3)c21`, the “%Inh” value in the test with SgK110 is listed as 0%; in the test with TAK1 it was 0%; in the test with TAOK1 it was 0%; in the test with TAOK2, 0%; in the test on TAOK3, 0%; in the test with TBK1 it was 7%. The “%Inh” value with TEC is 0%; in the test with TESK1, 0%; with TGFBR1 (setting [1]), 7%; with TGFBR2, 0%.
On to `CN1c2ccc(-c3ccc(C(=O)NCCO)cc3)cc2-c2[nH]ncc2S1(=O)=O`, for which the “%Inh” value turned out to be 0% in the test on SgK110; 63% in the test with TAK1; 0% in the test with TAOK1; 30% with TAOK2; 0% in the test with TAOK3; 31% with TBK1. The “%Inh” value in the test on TEC was 1%; with TESK1 it was 17%; in the test on TGFBR1 (setting [1]), 0%; in the test on TGFBR2, 0%.
On to `Cc1ccc(O)cc1Nc1cc(C(F)(F)F)nc2ccc(-c3ccncc3)cc12` [GW630823], for which the “%Inh” value in the test with SgK110 was 0%; in the test with TAK1 it was 0%; with TAOK1, 0%; in the test with TAOK2 it was 5%; in the test with TAOK3 it was 0%; in the test on TBK1, 5%. Further, the “%Inh” value amounted to 92.1% with TEC, 6% in the test on TESK1, 5% in the test with TGFBR1 (setting [1]) and 0% in the test on TGFBR2.
Take `CSc1ccc(NC2=C(c3ccccc3Cl)C(=O)NC2=O)cc1` [SB-342411]: the “%Inh” value in the test on SgK110 is reported as 0%; in the test with TAK1, 7%; in the test on TAOK1, 0%; with TAOK2, 1%; in the test on TAOK3, 0%; in the test on TBK1 it was 27%. Besides, the “%Inh” value in the test on TEC worked out at 10%; with TESK1 it was 6%; in the test on TGFBR1 (setting [1]), 0%; in the test with TGFBR2, 0%.
Take `FC(F)(F)c1ccc(-c2cc(-c3c[nH]nc3-c3ccccn3)ccn2)cc1` [GW599550]: the “%Inh” value in the test on SgK110 is 0%; with TAK1, 28%; with TAOK1 it was 0%; in the test with TAOK2 it was 0%; in the test on TAOK3, 0%; in the test with TBK1, 18%. The “%Inh” value in the test on TEC is 0%; with TESK1, 17%; in the test with TGFBR1 (1 µM) it was 88%; in the test with TGFBR2, 77%.
Consider `CC(C)N1CCC(n2cnc(-c3ccc(F)cc3)c2-c2ccnc(N)n2)CC1` [SB-223132], for which the “%Inh” value was 0% in the test with SgK110; 0% with TAK1; 0% in the test on TAOK1; 0% in the test on TAOK2; 0% in the test on TAOK3; 50% with TBK1. The “%Inh” value in the test with TEC was found to be 6%; in the test with TESK1, 23%; in the test with TGFBR1 (setting [1]), 25%; with TGFBR2, 0%.
For the compound `CS(=O)(=O)CCNCc1ccc(-c2ccc3ncnc(Nc4ccc(OCc5ccccc5)c(Cl)c4)c3c2)o1.Cl` [GW574783], the “%Inh” value turned out to be 0% in the test on SgK110; 0% in the test on TAK1; 0% in the test with TAOK1; 0% in the test on TAOK2; 0% with TAOK3; 2% in the test on TBK1. Also, the “%Inh” value in the test on TEC was found to be 7%; in the test on TESK1 it was 4%; in the test with TGFBR1 (setting [1]), 11%; with TGFBR2, 9%.
For `O=C(Nc1ccccc1)Nc1ccc(Oc2ccc3nccn3n2)cc1`, the “%Inh” value in the test on SgK110 is reported as 27%; in the test with TAK1, 0%; with TAOK1, 0%; with TAOK2, 5%; in the test with TAOK3 it was 0%; with TBK1, 34%. Further, the “%Inh” value with TEC worked out at 10%; with TESK1, 11%; in the test with TGFBR1 (setting [1]) it was 0%; in the test with TGFBR2 it was 27%.
Turning to `CN1CCC(n2cnc(-c3ccc(F)cc3)c2-c2ccnc(NC3CCNCC3)n2)CC1` [SB-229482], the “%Inh” value with SgK110 was 0%; with TAK1 it was 34%; with TAOK1, 0%; in the test on TAOK2, 0%; in the test with TAOK3, 0%; with TBK1, 0%. In addition, the “%Inh” value in the test with TEC is 0%; in the test with TESK1 it was 7%; with TGFBR1 (setting [1]), 28%; with TGFBR2, 16%.
As for `Clc1cccc(-c2nc(Nc3ccncc3)c3ccccc3n2)c1` [GW873004], the “%Inh” value with SgK110 is listed as 38%; with TAK1 it was 0%; in the test on TAOK1 it was 0%; in the test with TAOK2, 4%; in the test with TAOK3 it was 0%; in the test on TBK1, 11%. Further, the “%Inh” value stood at 17% with TEC, 19% with TESK1 and 17% with TGFBR2.
Regarding `CCc1nc(-c2cccc(N(C)S(=O)(=O)c3ccccc3)c2)c(-c2ccnc(Nc3ccc(N4CCN(C(C)=O)CC4)nc3)n2)s1` [GSK1645895], the “%Inh” value in the test on SgK110 is 0%; with TAK1 it was 0%; with TAOK1, 0%; with TAOK2, 0%; with TAOK3, 2%; in the test with TBK1, 27%. Moreover, the “%Inh” value in the test with TEC is 7%; in the test with TESK1, 0%; in the test with TGFBR1 (setting [1]), 17%; with TGFBR2, 0%.
With `O=c1cc(N2CCOCC2)nc2n(Cc3cccc(Cl)c3)ccn12` [GSK2296823], the “%Inh” value in the test on SgK110 is reported as 0%; with TAK1 it was 0%; in the test with TAOK1, 0%; in the test on TAOK2, 0%; in the test with TAOK3, 0%; in the test with TBK1, 38%. Also, the “%Inh” value in the test on TEC is reported as 1%; in the test with TESK1 it was 0%; in the test on TGFBR1 (setting [1]), 0%; in the test on TGFBR2 it was 0%.
Consider `Fc1cccc(COc2ccc(Nc3ncnc4cc[nH]c34)cc2Cl)c1`, for which the “%Inh” value came to 0% in the test on SgK110; 8% in the test on TAK1; 0% in the test with TAOK1; 0% with TAOK2; 0% with TAOK3; 4% in the test with TBK1. Further, the “%Inh” value in the test with TEC turned out to be 18%; in the test on TESK1, 0%; in the test with TGFBR1 (setting [1]), 9%; with TGFBR2 it was 0%.

The values are drawn from publication PMC5540273 (PLoS ONE, 2017).
